Laboratory results as given in PubChem BioAssay (Tox21).
Records with an inconclusive call do not appear. Active and inactive are the calls of the source. Calls follow the shape of the dose curve; as a rule, active = well fitted cell-killing curve with a large enough effect in the repeat runs; inconclusive = weak or mixed curves; inactive = flat fitted curve, though single readings scatter.

Test: qHTS assay to identify small molecule antagonists of the TGF-beta/Smad signaling pathway - cell viability counter screen (AID 1346824); also: nearly all actives have a fitted effect of over 50% in size
Conditions: SBE-bla HEK293T viability, CellTiter-Glo luminescence; series mostly up to 76.8 µM
Outline: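 SBE-bla HEK 293T cells were plated overnight at 37 C, then given compounds in DMSO plus TGF-beta1 (added as 0.25 ng/mL solution) for 5 hr. After the bla read, CellTiter-Glo was added to the same wells and luminescence read after 30 min at room temperature.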
% is scaled to controls: 0 for no effect and ±100 for the full control effect.

Row | SMILES | viability change, negative = cytotoxic | outcome
1 | CCCCN1C=CN(C)C1 | -11.6% [at 15.8 µM] (inactive) | –
2 | CCCC(C)C(=O)OCC (configuration not stated) | – | inactive
3 | C[C@H]1C[C@H]2[C@@H]3CCC4=CC(=O)C=C[C@]4(C)[C@H]3C(=O)C[C@]2(C)[C@@]1(O)C(=O)CO | – | inactive
4 | CC[N+](C)(CC)CCOC(=O)C1c2ccccc2Oc2ccccc21 | – | inactive
5 | CO/N=C(\C(=O)N[C@@H]1C(=O)N2C(C(=O)O)=C(CSc3nc(=O)c(O)nn3C)CS[C@H]12)c1csc(N)n1 | – | inactive
6 | CC(=O)N[C@H]1[C@H]([C@H](O)[C@H](O)CO)OC(C(=O)O)=C[C@@H]1N=C(N)N | – | inactive
7 | CCOc1ccc2nc(S(N)(=O)=O)sc2c1 | – | inactive
8 | O=S(=O)(O)c1cccc2c(S(=O)(=O)O)cccc12 | – | inactive
9 | NC(=O)N[C@@H](CCC(=O)O)C(=O)O | – | inactive
10 | CNCC(O)c1ccc(O)c(O)c1 (configuration not stated) | – | inactive
11 | [Ca+2] | – | inactive
12 | Nc1ccccn1 | – | inactive
13 | O=C(O)CC(C(=O)O)S(=O)(=O)O (configuration not stated) | – | inactive
14 | CC(=O)C1CCCCC1=O (configuration not stated) | – | inactive
15 | CO[C@@]1(NC(=O)C(C(=O)O)c2ccc(O)cc2)C(=O)N2C(C(=O)O)=C(CSc3nnnn3C)CO[C@@H]21 (some centres not stated) | – | inactive
16 | O=S(=O)(O)c1cccc2ccccc12 | – | inactive
17 | CC[N+](CC)(CC(=O)Nc1c(C)cccc1C)Cc1ccccc1 (tested in a mixture with another compound) | – | inactive
18 | CN(C)C(=O)Oc1cccc([N+](C)(C)C)c1 | – | inactive
19 | CCN[C@@H]1C[C@H](N)[C@@H](OC2OC(CN)=CCC2N)[C@H](O)[C@H]1O[C@H]1OC[C@](C)(O)[C@H](NC)[C@H]1O (some centres not stated) | 6.56% [at 0.29 µM] (inactive) | –

Row | SMILES | viability change, negative = cytotoxic | outcome
20 | O=C(O)CNC(=O)c1ccc(CO)o1 | – | inactive
21 | CC(C)(C)C(=O)Oc1ccc(S(=O)(=O)Nc2ccccc2C(=O)NCC(=O)O)cc1 | – | inactive
22 | CN(C)CCN(C)CCN(C)C | – | inactive
23 | Cc1c(N)c(=O)n(-c2ccccc2)n1C | – | inactive
24 | NCCCC[C@H](N[C@@H](CCc1ccccc1)C(=O)O)C(=O)N1CCC[C@H]1C(=O)O | – | inactive
25 | Nc1ccn([C@@H]2O[C@H](CO)[C@@H](O)C2O)c(=O)n1 (some centres not stated) | – | inactive
26 | CC(C(=O)O)c1cccc(Oc2ccccc2)c1 (configuration not stated) | – | inactive
27 | O=C(O)CCCC[P+](c1ccccc1)(c1ccccc1)c1ccccc1 | – | inactive
28 | COc1cc(C)nc(-n2nc(C)cc2OC)n1 | – | inactive
29 | CCCCCCCCCCCCCCCCCCO | – | inactive
30 | CC12CCC(C(=O)C1=O)C2(C)C (configuration not stated) | – | inactive
31 | Cc1ccc(C(=O)c2ccc(CC(=O)O)n2C)cc1 | – | inactive
32 | C[N+]1(C)CCCC(OC(=O)C(O)(c2ccccc2)c2ccccc2)C1 (configuration not stated) | – | inactive
33 | NCCCC(N)(C(=O)O)C(F)F (configuration not stated) | – | inactive
34 | Cc1coc2ccccc2c1=O | – | inactive
35 | CC(C)COC(=O)c1ccc(N)cc1 | – | inactive
36 | CN1[C@@H]2CC[C@H]1CC(OC(=O)C(O)c1ccccc1)C2 (some centres not stated) | – | inactive
37 | COc1cccc(OC)c1C(=O)N[C@@H]1C(=O)N2[C@@H]1SC(C)(C)[C@@H]2C(=O)O | – | inactive
